Compounds with a hit are over-represented: about 4.3% of the library has one in this group of screens.
Autofluor counter: counter-screen for toxin protease inhibitors: compound fluorescence | hit rate 3.1% among 360,000 | compound autofluorescence counterscreen, microsphere flow cytometry; active compounds read high | fluorescence intensity (no concentration beside the values); in the data active = fluorescence intensity above about 16000; inconclusive = no clear call, values can overlap the other calls
BoNT-A LC inh2: inhibitors of Botulinum neurotoxin A light chain protease. multiplex microsphere protease substrate cleavage, flow cytometry. inhibition, % at 10 µM. hit rate 0.17% among 360,000. AID 588499; also: plate controls were buffer without enzyme for full effect and enzyme alone for no effect
PfHsp40 rescue: compounds rescuing yeast from Plasmodium falciparum HSP40 toxicity. S. cerevisiae expressing PfHsp40, growth rescue, ATP luminescence. growth rescue, % at 12.5 µM. hit rate 0.68% among 340,000. AID 504582; in the data active = growth rescue above about 28%, passing the limit was not always enough; inconclusive = no clear call, values can overlap the other calls;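 also: yeast W303a lacking pdr1 and pdr3 grown in galactose medium; growth measured after three days at 30 °C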
BoNT F protease: BoNT F light chain protease inhibition; hit rate 0.22% among 360,000; AID 588497; inhibition, % at 10 µM; Multiplex microsphere protease cleavage assay, flow cytometry; in the data active = inhibition above about 35%, passing the limit was not always enough; inconclusive = no clear call, values can overlap the other calls; also: plate controls were buffer without enzyme for full effect and enzyme alone for no effect
MazEF act: MazEF (E. coli) toxin RNase activation. activation, % at 20 µM. FAM/BHQ RNA-DNA oligo cleavage fluorescence, 5 h. P0AE70. hit rate 0.32% among 350,000; in the data active = activation above about 50%
Anthrax LF prot: anthrax lethal factor protease inhibition. P15917. multiplex microsphere protease cleavage assay, LF. inhibition, % at 10 µM. hit rate 0.12% among 360,000; also: plate controls were buffer without enzyme for full effect and enzyme alone for no effect
The depositor's hits bear a star; u = inconclusive; x = no result shown; + = active, no number. Rule as the data show it, unless noted: active = inhibition above about 30%; inconclusive = no clear call, values can overlap the other calls; inactive = below that.

SMILES | Autofluor counter | BoNT-A LC inh2 | PfHsp40 rescue | BoNT F protease | MazEF act | Anthrax LF prot
O=C(O)CCc1ccc(-c2ccccc2)n1CC(=O)O | 10276 | -1 | 1 | -5 | -7 | -6
c1ccc2c(-c3c[nH]c4ccccc34)c3ccccc3nc2c1 | 4902 | 7 | 37* | -9 | 7 | 4
COc1ccc2c(c1)C1NC(=S)NC(C)(O2)C1C(=O)Nc1ccc(C)cc1C (stereo not drawn) | 2082 | 4 | -3 | 40* | 0 | 1
COc1cccc(-n2nnc3c(=O)n(CC(=O)N4CCC(Cc5ccccc5)CC4)cnc32)c1 | 24394* | u | 0 | -1 | -10 | -4
COc1ccc(C)cc1NC(=O)c1cc2ccccc2o1 | 23609* | u | 0 | -4 | 6 | -6
C#CCN(C[C@H]1[C@H](OC(=O)NCc2ccccc2)[C@H](OC(=O)NCc2ccccc2)C[C@H]2C(=O)N(c3ccccc3)C(=O)[C@@H]12)S(=O)(=O)c1ccc(C)cc1 | 3574 | 0 | x | -2 | 7 | -5
Nc1ccn(Cc2ccccc2)n1 | 3488 | 0 | 1 | 1 | -2 | 0
Cc1ccc(CNc2ncc(-c3ccc4c(c3)OCO4)n2C)cc1 | 22743* | 1 | 0 | 1 | 10 | -4
CC1CCN(c2cc(C#N)c(C#N)cc2[N+](=O)[O-])CC1 | 23005* | -1 | -1 | -3 | 10 | 0
Cc1ccc(OCC(=O)NNC(=O)c2ccc(F)c(S(=O)(=O)N3CCOCC3)c2)cc1C | 3519 | -1 | x | -3 | 12 | 2
CCOC(=O)C1CCN(Cc2nc3ccccc3c(=O)n2-c2ccc(F)cc2)CC1 | x | x | -1 | x | 3 | x
COc1ccc(C2CCCN2C(=S)Nc2cccc(C)c2C)cc1OC (stereo not drawn) | 3284 | 0 | 1 | 7 | 12 | 5
O=c1c(O)c(-c2ccc(O)c(O)c2)oc2cc(O)ccc12 | 5603 | -1 | 3 | -16 | 58* | -3
O=C(C1CCN(S(=O)(=O)N2CCOCC2)CC1)N1CCC2(CC1)OCCO2 | 22049* | 2 | 0 | 5 | 2 | -2
Cc1ccccc1Cn1ccc(-c2ccc3c(c2)OCO3)n1 | 20609* | u | 2 | -2 | -11 | 0
COc1ccccc1N1CC(C(=O)OCC(=O)c2c(N)n(C)c(=O)n(C)c2=O)CC1=O (stereo not drawn) | 3865 | 0 | x | -5 | -5 | -5
O=C1NN(c2ccc(F)c(Cl)c2)C(=O)/C1=C\c1cccc(OC(=O)c2cccs2)c1 | 4149 | -1 | 85* | u | -1 | 4
CN(C)S(=O)(=O)c1ccc(C(=O)OCC(=O)Nc2ccccc2OC(F)F)cc1 | 23884* | -2 | 0 | -4 | -7 | -2
CC1(C)NC(=O)N(CCCCOc2ccc3ccccc3c2Cl)C1=O | 24165* | -1 | 0 | -3 | 2 | -1
CC1CCN(S(=O)(=O)c2cc(Cl)ccc2Br)CC1 | 12013 | 0 | 0 | -4 | -14 | 0
O=[N+]([O-])c1ccccc1-c1cc(-c2ccccc2O)n[nH]1 | 1923 | 1 | 49* | 5 | 9 | -2
O=[N+]([O-])c1cccnc1N1CCCCC1 | 22095* | 1 | 0 | 0 | 6 | -1
CCOc1ccc(NC(=O)C2CC=CCC2C(=O)O)cc1 (stereo not drawn) | 22332* | 0 | -1 | 0 | -1 | 0
CCOC(=O)C1C(c2ccccc2)C(C(=O)OCC)C1c1ccccc1 (stereo not drawn) | 9355 | 0 | 0 | -7 | 2 | 1
Nc1nnc(SCC(=O)NNC(=O)c2ccc(F)cc2)s1 | 5287 | 0 | -2 | -6 | 7 | 0
SMILES | Autofluor counter | BoNT-A LC inh2 | PfHsp40 rescue | BoNT F protease | MazEF act | Anthrax LF prot
O=c1c2ccccc2c(C=Nc2ccc(O)cc2)c(O)n1Cc1ccccc1 | 4713 | 0 | 1 | -2 | + | -3
CCOC(=O)c1c(C)c(C(=O)Nc2ccccc2)c(C)n1CC | 9794 | 0 | 0 | 8 | 10 | 0
COc1ccc(-c2noc(N3CCCC(C(=O)Nc4ccc(F)cc4F)C3)n2)cc1 (stereo not drawn) | 5233 | 0 | 0 | -12 | -2 | -10
Cn1c(SCC(=O)Nc2ccc(NC(=O)c3ccccc3F)cc2)nnc1-c1ccncc1 | 3631 | 1 | 0 | 5 | -2 | -4
CCCCOC(=O)c1ccc(NC(=O)C(=O)CC(=O)c2ccc(OC)cc2)cc1 | 3912 | 3 | -1 | 3 | 6 | -9
CC1CCc2cc(F)ccc2N1C(=O)CSc1nnc(-c2cccs2)n1C (stereo not drawn) | 23587* | u | 1 | -3 | 4 | -3
Cc1ccc(-n2nc(C(=O)O)cc2-c2ccccc2)cc1 | 22097* | -4 | 0 | -7 | -1 | -2
COc1ccc(N/C=C/C(=O)c2ccc(C)cc2)c([N+](=O)[O-])c1 | 4286 | 0 | 1 | 2 | 30 | 4
O=C(Nc1ccc(-c2nc3cc(NC(=O)c4cccs4)ccc3o2)cc1)c1cccs1 | 22139* | -6 | 1 | -4 | 30 | -1
Cn1cc(C=C(C#N)C#N)c2ccccc21 | 4237 | 0 | -1 | -3 | 154* | 3
COc1ccccc1COCC(O)CNCC1(N2CCCCC2)CCCCC1 (stereo not drawn) | 22309* | 0 | 0 | 1 | 16 | -5
N#C/C(=C/c1cn(CC(=O)O)c2ccccc12)C(=O)NCc1ccccc1 | 4718 | -1 | -1 | -3 | -7 | 3
CCN(C(=O)CSc1nnc(-c2ccccc2OC)n1N)c1c(N)n(Cc2ccccc2)c(=O)[nH]c1=O | x | x | 1 | x | -4 | x
CCOC(=O)CN1C(=O)C(O)(CC(=O)c2cccc(OC)c2)c2ccccc21 (stereo not drawn) | 23744* | -1 | 0 | 1 | 12 | -4
CCC(C)(C)C(=O)Nc1nnc(CCc2ccccc2)s1 | 3221 | -1 | -1 | 36* | -1 | -1
CC(=O)c1c(C)[nH]c(C(=O)CN2C(=O)NC3(CCCCC3C)C2=O)c1C (stereo not drawn) | 6075 | 1 | 0 | -3 | -3 | -5
Cc1nn(Cc2ccccc2)c(Cl)c1/C=N/NC(=O)c1cccnc1 | 2135 | 0 | -1 | -3 | 5 | 1
COc1ccc(NC(=O)C2CCCCN2S(=O)(=O)c2ccc(F)cc2)c(OC)c1 (stereo not drawn) | 17466* | -1 | 0 | -8 | -2 | -1
CCn1c(CNC(=O)c2cccs2)nnc1SCC(=O)NCCc1ccccc1 | 24231* | u | -1 | 1 | 1 | -2
Cc1cc(N2CCCC2)ccc1/C=C1/C(=O)N(C)C(=S)N1C | 5322 | 7 | -1 | -2 | 21 | 0
O=C(N=Nc1c(O)[nH]c2ccc(Br)cc12)c1ccccc1-n1cccc1 | 24096* | -3 | 6 | -8 | 9 | -7
CN(Cc1nc(-c2ccccn2)no1)S(=O)(=O)c1ccc(Cl)cc1 | 21655* | 4 | -2 | 4 | 4 | 1
O=C(O)CC1S/C(=N/N=C/c2ccc(-c3ccccc3[N+](=O)[O-])o2)NC1=O (stereo not drawn) | 23815* | -1 | 1 | -3 | 12 | -1
CC(C)(C)C(=O)Nc1ccc(C(=O)Nc2cccnc2)cc1 | 23774* | -2 | 0 | 0 | 9 | -3
O=C(CSc1n[nH]c(=O)n1-c1cccnc1)Nc1ccccc1 | 3926 | 2 | 0 | 4 | 6 | 1
